CYP2C19 activ – increases human CYP2C19 enzyme activity; activation factor at 5 µM; 96,000 tested, under 10 active; P33261; recombinant CYP2C19, luciferin-H EGE luminescence; stronger effect = higher value; 0 = fully inhibited enzyme, 1 = untreated enzyme;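 active = activation factor of at least 2 at 5 µM in the primary screen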;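 also: 0 = wells with 2.5 mM tranylcypromine and 1 = vehicle-only wells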
Target sequence (P33261 whole entry, looked up): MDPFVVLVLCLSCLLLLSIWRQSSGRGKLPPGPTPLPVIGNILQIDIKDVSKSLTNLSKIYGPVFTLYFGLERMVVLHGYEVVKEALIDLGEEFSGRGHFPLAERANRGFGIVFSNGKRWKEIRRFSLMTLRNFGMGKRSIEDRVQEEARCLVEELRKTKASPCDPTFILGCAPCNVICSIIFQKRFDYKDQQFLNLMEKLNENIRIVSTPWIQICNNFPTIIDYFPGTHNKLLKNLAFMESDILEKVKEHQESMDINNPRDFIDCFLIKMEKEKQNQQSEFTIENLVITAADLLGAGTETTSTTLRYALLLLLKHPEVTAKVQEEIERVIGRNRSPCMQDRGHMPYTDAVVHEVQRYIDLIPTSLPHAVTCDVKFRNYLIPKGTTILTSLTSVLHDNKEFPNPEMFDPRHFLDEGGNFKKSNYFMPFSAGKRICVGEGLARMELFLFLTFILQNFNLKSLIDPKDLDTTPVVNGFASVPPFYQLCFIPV
CYP2C9 act – CYP2C9 (human) activation; P11712; recombinant CYP2C9, luciferin-H conversion, luminescence; stronger effect = higher value; factor 1 = untreated enzyme, 0 = blocked; activation factor at 5 µM; actives 1.4% (n = 96,000); AID 1024;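 active = activation factor of 2 or more for CYP2C9 at a 5 µM dose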;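 also: 0 = sulfaphenazole-blocked wells and 1 = vehicle-only wells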
CYP2C19 inh – inhibitors of human CYP2C19; P33261; CYP2C19 Supersomes, luciferin-H EGE luminescence, 30 min; inhibition, % at 5 µM; actives 21% (n = 96,000);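 active = CYP2C19 inhibition above a set limit at 5 µM in the primary screen, cut at about 50% in these data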;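 also: plate controls were negative control wells for no effect and 2.5 mM tranylcypromine positive control for full effect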
Measles CPE – protection of cells from measles virus | Measles virus-infected cells, CPE protection, absorbance | protection (pct of control), % at 4 µM | actives 1.5% (n = 140,000) | AID 841; in the data active = protection mostly above about 24%, no sharp cut-off; inactive = mostly below about 26%
CYP2C9 inh – human CYP2C9 inhibition. P11712. actives 20% (n = 96,000). AID 777. CYP2C9 Supersomes, luciferin-H conversion, luminescence. inhibition, % at 5 µM;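 active = blocking of liver enzyme CYP2C9 beyond about 50% at 5 µM, limit read from the data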
An asterisk follows results filed as active; / = not tested or not shown. Sampled rows, rich in hits. Any-hit rate of the full collection: about 22%.

SMILES	CYP2C19 activ	CYP2C9 act	CYP2C19 inh	Measles CPE	CYP2C9 inh
Cc1cc(Cl)ccc1OCC(=O)Nc1nc(-c2cccs2)cs1	0.8	0.4	21.1	10.8	55.6*
CN1C(=O)C(CC(=O)Nc2ccc(F)cc2)N(CCCc2ccccc2)C1=S (centres undefined)	0.4	0.1	60.5*	5.2	89.0*
COc1ccc(-c2cc(C(=O)NCCCn3ccnc3)no2)cc1OC	0.3	0.5	65.2*	1.8	50.4*
CCOC(=O)C1CCCN(C(=O)C2CCCN(S(=O)(=O)c3ccc4c(c3)oc(=O)n4C)C2)C1 (centres undefined)	0.7	0.2	28.0	1.5	80.6*
CCc1nc(SCC(=O)N2CCN(c3ccccc3)CC2)c2oc3ccccc3c2n1	0.9	0.9	11.4	9.5	14.0
CCCc1ccc(-c2cc(C(=O)NC3=NCCS3)c3ccccc3n2)cc1	/	/	/	4.7	/
O=C(O)CCCC(=O)N1CCc2cc(S(=O)(=O)N3CCc4ccccc43)ccc21	1.2	0.9	-19.6	14.4	8.4
Cc1ccccc1Cc1c(C)nc2c(C(=O)NCc3ccc4c(c3)OCO4)cnn2c1C	0.9	0.8	8.7	33.6	15.4
O=C(NCCc1c[nH]c2ccccc12)C1CCC(Cn2c(=S)[nH]c3ccccc3c2=O)CC1 (centres undefined)	0	0	99.9*	10.2	97.8*
CCOC(=O)N1CCC(N(CCOC)C(=O)Nc2ccc(Cl)cc2)CC1	0.6	0.7	40.4	3.7	30.7
COc1ccc(CCn2c(N3CCN(Cc4ccccc4)CC3)nc3c2c(=O)[nH]c(=O)n3C)cc1	0.4	0.6	62.1*	5.6	42.6
Cc1cccc[n+]1CC(=O)c1ccc2c(c1)OCCO2	/	/	/	16.8	/
N#Cc1cc2c(nc1SCC(=O)N1CCCCC1)CCCC2	1.1	0.5	-9.2	14.2	47.2
CCCCCOc1ccccc1C(=O)NCCC(=O)O	0.7	0.5	34.4	6.3	48.8
CCOc1ccc(/C=N/NC(=O)c2ccc(Cn3cc(Br)cn3)o2)cc1	/	/	/	19.5	/
CCOc1cc(NC(=O)c2ccco2)c(OCC)cc1NC(=O)CCc1ccc(OC)cc1	1.1	1.1	-11.3	/	-10.4
CCOC(=O)N1CCC(N(CCN(C)C)C(=S)Nc2cc(C)cc(C)c2)CC1	/	/	/	18.1	/
CS(=O)(=O)N(CC(=O)Nc1ccccc1C(=O)N1CCOCC1)c1ccccc1	/	/	/	16.1	/
CC(Sc1nc2cc([N+](=O)[O-])ccc2n1-c1cccc(C(F)(F)F)c1)C(=O)NC(N)=O (centres undefined)	/	/	/	2.1	/
Cn1c(=O)c2c(ncn2CC(O)CNc2ccc(Br)cc2)n(C)c1=O (centres undefined)	0.3	0.5	74.6*	14.2	46.0
CC1(C)CC(=O)C(C2(O)C(=O)N(Cc3ccccc3)c3ccccc32)CO1 (centres undefined)	0.4	0.7	62.6*	2.6	34.7
Cc1ccc(C)c2c1[nH]c1ccc([N+](=O)[O-])cc12	0.2	0.4	78.0*	3.8	60.8*
Cc1cc(C)n(-c2nc3ccccc3c(=O)n2OCc2ccc(Cl)cc2)n1	0	0.7	97.6*	5.3	26.5
COc1ccc(S(=O)(=O)n2nc(-c3cc(OC)c(OC)c(OC)c3)cc2N)cc1OC	/	/	/	29.2	/
CC(C)c1ccc(C(=O)CC2(O)C(=O)N(CN3CCOCC3)c3ccccc32)cc1 (centres undefined)	0.2	0.8	77.7*	3.7	17.5
SMILES	CYP2C19 activ	CYP2C9 act	CYP2C19 inh	Measles CPE	CYP2C9 inh
CCOC(=O)c1c(C)nc2ccccn12	0.9	1	7.5	4.7	1.2
CC(C)/C=N\NC(=O)CCCCC(=O)N/N=C/C(C)C	/	/	/	38.2	/
COC(=O)c1c(C)[nH]c(C(C)=O)c1C	0.6	0.5	44.5	4.9	54.8*
O=C(/C=C/c1ccccc1)n1cnnc1SC/C=C/c1ccccc1	/	/	/	11.1	/
Cc1ccccc1C(=O)Nc1ccc2nc3n(c(=O)c2c1)CCC3	1.1	1	-13.9	1.4	-4.4
COc1ccc(NC(=O)C2CCN(c3cc(-c4ccccc4)nc4ncnn34)CC2)cc1OC	0.7	0.6	25.3	14.0	38.4
CCNC(=S)N1CCN(C(c2ccccc2)c2ccccc2)CC1	0.6	0.1	39.7	22.5	90.6*
Cc1cc(C)n(-c2nc3ccccc3c(=O)n2OCC(=O)Nc2c(C)cccc2C)n1	0.9	0.5	11.1	7.5	51.6*
COC(=O)c1ccc(C(=O)OC)c(NC(=S)N2CCN(c3cccc(Cl)c3)CC2)c1	/	/	/	25.6	/
Cc1c(Nc2nc3ccccc3nc2N2CCN(c3ccccc3)CC2)c(=O)n(-c2ccccc2)n1C	0.7	0.2	34.7	6.4	75.4*
COc1ccc(Oc2ccc(/C=C/C(=O)c3cccc(OC)c3)cc2[N+](=O)[O-])cc1	/	/	/	11.0	/
CCCCCCOC(=O)C1=C(C)NC(=O)NC1c1ccc(O)cc1 (centres undefined)	0.3	0.2	70.3*	0.9	80.6*
CCOC(=O)CSc1nc(N(C)C)nc(N(C)C#N)n1	/	/	/	5.2	/
COC(=O)c1[nH]cnc1C(=O)c1ccccc1	1	1.1	-2.1	3.4	-9.4
Cc1ccc(-c2nn(-c3cc(Cl)ccc3[N+](=O)[O-])c(=O)c3ccccc23)cc1	0.5	0.7	51.4*	-0.2	30.8
Cc1cc(C)n(C(=O)c2ccc(C)c(S(=O)(=O)N3CCCC3)c2)n1	0.3	0.5	73.2*	19.7	54.7*
Cc1ccc2c(c1)c1c(n2CC2COC(C)(C)O2)C(=O)CCC1 (centres undefined)	0.2	0.3	75.8*	26.4	73.2*
CCCOc1ccc(OCCOCCN2CCc3ccccc3C2)cc1	0.5	0.8	52.5*	3.0	24.9
CCC(C)COC(=O)C(C#N)c1nc2ccccc2nc1N1CCCCC1 (centres undefined)	0.5	0.3	49.6	3.6	66.5*
CCNC(=O)NC(C(=O)OC)C12CC3CC(CC(C3)C1)C2 (centres undefined)	0.7	1	29.7	16.3	-4.5
COC(=O)Cn1c(CN2CCOCC2)nc2c1c(=O)[nH]c(=O)n2C	1.2	1.2	-15.3	3.9	-17.6
N#Cc1c(-c2ccccc2)ccn(Cc2ccc(Cl)cc2)c1=O	0.6	0.5	36.0	16.1	54.5*
CCC(C)NC(=O)c1csc2c1CCCCC2 (centres undefined)	0.9	1.6	14.2	19.0	-58.9
COc1ccc(OC)c(NC(=O)C2CCN(c3cc(-c4ccccc4)nc4ncnn34)CC2)c1	0.5	0.7	51.8*	2.0	32.5
O=C(Nn1cnnc1)c1ccc(F)c(S(=O)(=O)N2CCCCC2)c1	0	0.3	99.4*	15.4	72.5*
CCCCNC(=O)CC1N=C2c3ccccc3N=C(SCC(=O)Nc3ccccc3C)N2C1=O (centres undefined)	0.8	0.7	20.2	11.2	33.8
O=C(NC1CC1)C1CCN(Cc2cnn(-c3ccccc3)c2-n2cccc2)CC1	0.9	0.9	8.9	15.1	7.9
Cc1cc(N2CCCC2=O)cc(C)c1CN1C(=O)c2ccccc2C1=O	/	/	/	3.5	/
CCCNC(=O)NC(=O)CSc1ncc(C(F)(F)F)cc1Cl	0.3	1.1	69.7*	6.8	-6.5
Cc1ccc(N=Cc2c(O)n(-c3cc(Cl)ccc3N3CCOCC3)c(=O)c3ccccc23)cc1C	1	0.8	-3.9	5.1	24.0
